From PubChem BioAssay (NCATS)
Inconclusive results are not listed. A call without a number means that no potency is given here. Calls of active or inactive are those of the source. Calls come from the whole dose curve; as a rule, active = well fitted cell-killing curve with a large enough effect in the repeat runs; inconclusive = weak or mixed curves, or effect the other way; inactive = flat fitted curve, though single readings scatter.

Test: qHTS assay for small molecule antagonists of the retinoid-related orphan receptor gamma (ROR-gamma) signaling pathway - cell viability counter screen (AID 720652);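 note: compound exposure lasted 16 hr before ATP read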
Settings: RORgamma reporter cell line viability counter screen; series mostly up to 92.2 µM
Source text: National Center for Advancing Translational Sciences [NCATS]
NIH Chemical Genomics Center [NCGC]
National Institutes of Environmental Health Sciences [NIEHS]
National Toxicology Program [NTP]
Nuclear steroid hormone receptors are involved in many biological processes including inflammatory responses, cell proliferation, and apoptosis. Environmental factors or compounds disrupting these nuclear receptor pathways and gene expression may promote susceptibility to immunotoxicants and autoimmune diseases. One important group of these expression factors are the retinoid-related orphan receptors. To assess compounds that may interfere with the retinoid-related orphan receptor gamma (ROR-gamma) transcription factor, a cell-based luciferase assay was used.
The CHO cell-based assay utilizes a TET-inducible ROR expression factor and ROR response element-LUC reporter gene. Reporter activity was induced using doxycycline and measured after 16hr incubation. Luminescence was read using Viewlux (PerkinElmer), where a decrease in reporter activity would show a decrease in luminescence. The cytotoxicity of the compounds against ROR response-Luc reporter gene cell line was quantified by measuring the intracellular ATP content.
1,000 cells in 4 uL/well were dispensed into white wall/solid bottom 1536-well plates using a Multidrop Combi (Thermo Scientific) dispenser. Following incubation at 37 C and 5% CO2 for 5 hr, 23 nL compound or DMSO vehicle were transferred by a pin tool, then the plates were treated with 1 ul doxycycline to induce reporter gene activity. After 16 hr incubation at 37 C and 5% CO2, 5 uL/well of CellTiter-Glo reagent (Promega) was then added to each plate using a Flying Reagent Dispenser and incubated at room temperature for 30 min. The luminescence intensity was quantified on a ViewLux plate reader (PerkinElmer).
Potency is the fitted concentration of half-maximal effect.

| Compound | Potency |
| --- | --- |
| O=C(OCC(COC(=O)c1ccccc1)(COC(=O)c1ccccc1)COC(=O)c1ccccc1)c1ccccc1 | inactive |
| CN(C)c1ccc(C2(c3ccc(N(C)C)cc3)OC(=O)c3cc(N(C)C)ccc32)cc1 | inactive |
| Cc1ccc(S(=O)(=O)Oc2ccc(N=Nc3ccc(-c4ccc(N=Nc5c(O)ccc6cc(S(=O)(=O)O)cc(S(=O)(=O)O)c56)c(C)c4)cc3C)cc2)cc1 | inactive |
| CC(=O)Nc1ccc(C(=O)CCl)cc1 | 18.8 µM (active) |
| O=C=Nc1ccc(Cc2ccc(N=C=O)cc2)cc1 | inactive |
| Cc1cc(O)c(C(C)(C)C)cc1Sc1cc(C(C)(C)C)c(O)cc1C | 18.8 µM (active) |
| CCCCCCCC[N+](CCCCCCCC)(CCCCCCCC)CCCCCCCC | 9.44 µM (active) |
| O=C(/C=C/c1ccc(O)c(O)c1)OC1C[C@](O)(C(=O)O)C[C@@H](O)[C@H]1O (stereo not given in full) | inactive |
| O=Cc1ccc(Cl)c(Cl)c1 | inactive |
| CCCCCC/C(C=O)=C\c1ccccc1 | inactive |
| C=CC(=O)OCCOCCOC(=O)C=C | inactive |
| Cc1cccc(O)c1C | inactive |
| c1ccc2c(c1)ccc1cc3c(ccc4ccccc43)cc12 | inactive |
| Nc1ccc2cc3ccccc3cc2c1 | inactive |
| C=C(C)c1ccccc1 | inactive |
| O=C1OC(O)C(C(Cl)Cl)=C1Cl (stereo not given) | 26.6 µM (active) |
| O=[N+]([O-])c1cc([N+](=O)[O-])c2ccc(S(=O)(=O)O)cc2c1O | inactive |
| CN1[C@H]2CC(OC(=O)[C@H](CO)c3ccccc3)C[C@H]1[C@H]1O[C@H]12 (stereo not given in full) | inactive |
| CO[C@H]1/C=C/O[C@@]2(C)Oc3c(C)c(O)c4c(O)c(c5c(c4c3C2=O)NC2(CCN(CC(C)C)CC2)N=5)=NC(=O)/C(C)=C\C=C\[C@H](C)[C@H](O)[C@@H](C)[C@@H](O)[C@@H](C)[C@H](OC(C)=O)[C@@H]1C | inactive |
| CCC(C)Nc1ccc(NC(C)CC)cc1 (stereo not given) | 8.41 µM (active) |
